Experimental data from the supplement of paper PMC3545927.
This is one part of the list. No count for the full screen is at hand.

Biological target: furin, P09958
Assay: furin cleavage Z-score vs untreated control; higher = more cleavage, active = 3.5 or more, inactive = 1 or less, 8 variable residues between constant flanks
Outline: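 Magnetic beads held 8-mer peptides by the N-terminus, each fused to a cDNA oligonucleotide, and purified furin was added for 7.5, 15 or 30 min. Released DNA was sequenced after PCR adapter tagging. The cleavage Z-score is the log count relative to furin-free reactions, lowess-adjusted and divided by median absolute deviation.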
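Also: purified furin at 1:10 enzyme:substrate in 50 mM HEPES pH 7.5.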

Chain of furin, P09958 (P09958 whole entry): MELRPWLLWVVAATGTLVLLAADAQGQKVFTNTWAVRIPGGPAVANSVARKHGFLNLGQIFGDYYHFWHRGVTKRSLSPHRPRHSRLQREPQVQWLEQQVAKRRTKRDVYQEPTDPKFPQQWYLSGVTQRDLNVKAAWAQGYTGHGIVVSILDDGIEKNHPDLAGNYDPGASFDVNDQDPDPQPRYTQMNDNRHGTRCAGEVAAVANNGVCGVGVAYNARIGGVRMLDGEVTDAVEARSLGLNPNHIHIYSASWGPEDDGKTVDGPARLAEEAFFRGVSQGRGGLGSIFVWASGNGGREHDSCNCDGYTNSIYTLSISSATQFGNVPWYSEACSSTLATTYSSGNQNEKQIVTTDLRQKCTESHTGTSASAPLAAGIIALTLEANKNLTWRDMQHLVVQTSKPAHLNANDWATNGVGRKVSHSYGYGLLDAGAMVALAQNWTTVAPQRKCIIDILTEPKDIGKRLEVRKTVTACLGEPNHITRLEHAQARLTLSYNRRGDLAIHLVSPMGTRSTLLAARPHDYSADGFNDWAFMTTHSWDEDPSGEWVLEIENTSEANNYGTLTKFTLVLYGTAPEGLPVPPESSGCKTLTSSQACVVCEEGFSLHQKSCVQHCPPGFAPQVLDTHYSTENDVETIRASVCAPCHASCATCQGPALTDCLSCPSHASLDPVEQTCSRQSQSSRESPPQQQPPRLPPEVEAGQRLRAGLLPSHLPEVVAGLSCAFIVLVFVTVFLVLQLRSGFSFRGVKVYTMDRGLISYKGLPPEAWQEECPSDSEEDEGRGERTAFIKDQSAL

Sequence | furin cleavage Z-score (7.5 min) | furin cleavage Z-score (15 min) | furin cleavage Z-score (30 min)
CAADLMGYIPAGNASASA [HC226] | -1.64 (inactive) | -1.67 (inactive) | 0.444 (inactive)
CARQGRFDRSAGNASASA [FS-190] | 4.75 (active) | 6.18 (active) | 4.85 (active)
CALKKRGILSAGNASASA [FS-2409] | -1.13 (inactive) | -2.56 (inactive) | 0.734 (inactive)
CALKWRFDRSAGNASASA [FS-1640] | 3.41 | 4.74 (active) | 4.58 (active)
CARQGRSHHLAGNASASA [FS-2167] | 0.537 (inactive) | 1.01 | 2.02
CAWKDLLEDNAGNASASA [HC1432] | 0.826 (inactive) | 1.39 | -0.792 (inactive)
CAILSSLTVTAGNASASA [HC1134] | -0.227 (inactive) | -0.375 (inactive) | -0.271 (inactive)
CAIGGAGNNTAGNASASA [HC446] | 0.332 (inactive) | -0.689 (inactive) | 0.317 (inactive)
CAGSSSTSGIAGNASASA [HC1337] | 0.384 (inactive) | 0.604 (inactive) | -0.961 (inactive)
CAEVVTPTWVAGNASASA [HC160] | 0.0725 (inactive) | -1.35 (inactive) | -0.017 (inactive)
CARSRRRSRVAGNASASA [FS-3095] | 1.94 | 0.692 (inactive) | 3.48
CALASRGARVAGNASASA [FS-267] | -0.386 (inactive) | -0.302 (inactive) | 0.249 (inactive)
CAASRRRARVAGNASASA [FS-1187] | 3.47 | 3.01 | 4.72 (active)
CAVAARRARVAGNASASA [FS-307] | 1.69 | 3.8 (active) | 3.48
CAESDAAARVAGNASASA [HC1129] | -0.953 (inactive) | -0.591 (inactive) | -1.03 (inactive)
CASPPRRARVAGNASASA [FS-1571] | 0.556 (inactive) | 0.566 (inactive) | 3.24
CAGKFLADGGAGNASASA [HC809] | -1.28 (inactive) | -0.358 (inactive) | -0.637 (inactive)
CAYLVAYQATAGNASASA [HC953] | -0.934 (inactive) | -0.739 (inactive) | -1.07 (inactive)
CALIVFPDLGAGNASASA [HC1450] | -0.678 (inactive) | -1.11 (inactive) | -0.0519 (inactive)
CARRRRHEGPAGNASASA [FS-2233] | 3.52 (active) | 4.96 (active) | 4.69 (active)
CARRRRHSPPAGNASASA [FS-2453] | 5.59 (active) | 8.37 (active) | 6.78 (active)
CARRRRPGGPAGNASASA [FS-2792] | -0.8 (inactive) | -0.454 (inactive) | 0.146 (inactive)

Sequence | furin cleavage Z-score (7.5 min) | furin cleavage Z-score (15 min) | furin cleavage Z-score (30 min)
CARRRRASAPAGNASASA [FS-3062] | 7.44 (active) | 6.83 (active) | 5.33 (active)
CARRRRHRSYAGNASASA [FS-2078] | 6.85 (active) | 11.1 (active) | 9.14 (active)
CARCTTPCSGAGNASASA [HC1953] | -0.496 (inactive) | -1.94 (inactive) | -0.955 (inactive)
CAENVTSTWVAGNASASA [HC2181] | 0.856 (inactive) | -1.06 (inactive) | 0.371 (inactive)
CAPGGGQIVGAGNASASA [HC173] | -0.67 (inactive) | -2.32 (inactive) | 0.322 (inactive)
CAVVVTSTWVAGNASASA [HC2150] | -0.0276 (inactive) | -0.308 (inactive) | -1.74 (inactive)
CAEVVTSLWVAGNASASA [HC2205] | 0.73 (inactive) | -1.3 (inactive) | -0.955 (inactive)
CAACTTPCSGAGNASASA [HC1943] | -1.45 (inactive) | -0.341 (inactive) | -0.2 (inactive)
CASTPCSAMLAGNASASA [HC2546] | 1.06 | 0.507 (inactive) | -0.199 (inactive)
CARRRRLLIKAGNASASA [FS-2597] | -0.832 (inactive) | -0.657 (inactive) | -0.82 (inactive)
CARSRRHSPHAGNASASA [FS-2462] | 9.64 (active) | 10.4 (active) | 9.06 (active)
CARSTRFAATAGNASASA [FS-2188] | -0.54 (inactive) | -0.334 (inactive) | 1.52
CARSRRVQCHAGNASASA [FS-2091] | -0.135 (inactive) | -0.538 (inactive) | -0.773 (inactive)
CARHHRAAATAGNASASA [FS-2142] | -0.187 (inactive) | 1.63 | 1.18
CARRRRAAATAGNASASA [FS-2784] | 8.16 (active) | 6.75 (active) | 5.42 (active)
CARRRRHTFKAGNASASA [FS-2374] | 6.02 (active) | 8.84 (active) | 8.36 (active)
CAVVCCSMSCAGNASASA [HC2100] | -1.04 (inactive) | -1.97 (inactive) | -0.294 (inactive)
CANDARRTRSAGNASASA [FS-693] | 6.7 (active) | 7.77 (active) | 7.39 (active)
CAKSPRRTRSAGNASASA [FS-1351] | 5.21 (active) | 4.36 (active) | 2.84
CAESTTPCSGAGNASASA [HC1977] | -0.591 (inactive) | 0.488 (inactive) | -0.368 (inactive)
CAGTTDRSGAAGNASASA [HC419] | 1 | 2.15 | -0.141 (inactive)
